Test results taken from ChEMBL document CHEMBL3988442, “University of Dundee, Small-Polar-MMV Screening Library” (2021).

What was measured:
[1] = molecular target: T1, Aspartate--tRNA(Asp/Asn) ligase (Mycobacterium tuberculosis (strain ATCC 25618 / H37Rv)) (UniProt P9WFW3); experiment: Assay for Asp RNA synthetase-1 from Mycobacterium tuberculosis; format: functional; set-up: scale not given: direction of the effect not stated beside the values; settings: 30 µM; note: in the data most compounds retested in dose-response had high values
T1 sequence (whole entry): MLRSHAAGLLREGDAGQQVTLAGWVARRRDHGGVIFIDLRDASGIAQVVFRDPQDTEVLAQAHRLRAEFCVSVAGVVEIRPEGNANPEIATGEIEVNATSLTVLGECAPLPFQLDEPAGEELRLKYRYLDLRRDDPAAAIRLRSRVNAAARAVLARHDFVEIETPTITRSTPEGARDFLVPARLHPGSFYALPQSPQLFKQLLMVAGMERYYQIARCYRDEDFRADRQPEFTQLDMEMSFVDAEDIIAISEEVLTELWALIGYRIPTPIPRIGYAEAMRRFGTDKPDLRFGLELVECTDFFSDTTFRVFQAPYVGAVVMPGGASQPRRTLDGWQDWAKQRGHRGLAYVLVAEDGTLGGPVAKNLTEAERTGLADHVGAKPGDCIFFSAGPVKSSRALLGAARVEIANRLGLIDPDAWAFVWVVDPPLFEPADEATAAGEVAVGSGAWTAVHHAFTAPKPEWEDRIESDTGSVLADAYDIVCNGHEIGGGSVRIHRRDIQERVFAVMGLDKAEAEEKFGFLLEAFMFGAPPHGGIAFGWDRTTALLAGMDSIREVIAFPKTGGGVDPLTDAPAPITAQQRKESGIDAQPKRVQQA

[2] = molecular target: Shiga toxin 2 (Escherichia coli O157:H7) (UniProt P09385+P09386); experiment: E. coli 0.157:H7 Shiga Toxin SOP - stx2 screening assay; format: functional; set-up: scale not given: direction of the effect not stated beside the values; settings: 30 µM

Structure (SMILES)	Percent Effect [1]	Percent Effect [2]
CCc1ccc(CN2CC[C@H]3C[C@H](c4nnc(C)[nH]4)O[C@@H]3C2)o1	0.228%	1.93%
COc1ccc(OC)c(CN2CCCCCC2c2cccs2)c1 (stereo unspecified)	-3.22%	-16.4%
c1cncc(N2CCOCC3(CCCN(c4nncs4)C3)C2)c1 (stereo unspecified)	2.36%	-5.55%
CCn1c(CN2CCCC2)nnc1C1CCN(Cc2ccc(C)o2)CC1	-0.695%	1.78%
N#Cc1c(F)cccc1N1CCN(S(=O)(=O)c2cccs2)CC1	4.83%	-12.3%
CCN(CC)C(=O)CCc1c(C)nc2cc(O)nn2c1C	-1.56%	-6.53%
CCOc1ccccc1-c1noc(CN2CC(n3cccn3)C2)n1	0.259%	34.8%
c1cnc(N2CCC3(CCN(Cc4ccncc4)CC3)CC2)nc1	-2.46%	1.18%
COCc1ccccc1CNc1nnc(C)c(C)c1C#N	7.84%	29.7%
N#Cc1cccc(NC(=O)N[C@H](CO)c2ccccc2)c1	3.31%	-24.6%
O=c1c2sccc2nc2n1CCN(Cc1cccs1)CC2	6.74%	8.96%
Cc1cnn(CC2CN(Cc3nccn3C)CCO2)c1 (stereo unspecified)	-3.32%	17.1%
CCNc1cc2c(nn1)CCN(C(=O)c1ccc(NC3CC3)nc1)C2	-0.723%	2.8%
Cn1cc(C2CC(=O)NC23CCN(c2ncc(F)cn2)CC3)cn1 (stereo unspecified)	0.844%	-18.9%
O=C1CC(c2ccsc2)c2c(n(C3CCOCC3)[nH]c2=O)N1 (stereo unspecified)	-2.53%	-30.3%
CN1CCN(C(=O)c2ccc(=O)n(C)c2)c2ccccc21	-7.61%	-16.6%
Cc1ccc(C(=O)N2C[C@@H]3OCCN(CCN4CCCC4)[C@@H]3C2)cn1	-1.02%	3.78%
Cc1cc(N2CCC(CC(N)=O)CC2)nc(-c2ccncc2)n1	6.11%	0.525%
O=C(c1ccc(F)cc1F)N1CC[C@H](O)[C@@H](N2CCOCC2)CC1	0.28%	-21.2%
CC(C)c1noc(CN2CCN(C(=O)c3ccccc3F)CC2)n1	-2.91%	12.1%
Cn1cnc2c1C(COCC1CC1)CN(C(=O)Cc1ccsc1)C2 (stereo unspecified)	0.364%	-17.9%
CS(=O)(=O)NC[C@]12COC[C@H]1CN(C(=O)c1ccoc1)C2	0.452%	-5.39%
CC(C)c1nn(C)c(Cl)c1CNCC(O)c1cccc(F)c1 (stereo unspecified)	-0.173%	10.3%
CN(CC(=O)N1CCC(Oc2ccccc2)CC1)c1cnccn1	0.175%	-7.36%
Cc1ccc(CN(C)C(=O)CN2CC(n3cccn3)C2)o1	1.26%	-26.8%

Structure (SMILES)	Percent Effect [1]	Percent Effect [2]
Cc1occc1C(=O)N1CCC[C@]2(C[C@@H](OCc3ccncc3)CO2)C1	6.93%	-29.1%
CN(C)S(=O)(=O)N1CCN(C(=O)c2ccc3ccn(C)c3c2)CC1	-0.254%	4.4%
CCN(CC)Cc1cn2c(n1)CN(C(=O)c1cnccn1)CC2	0.29%	5.28%
O=c1[nH]c2nc(N3CCSCC3)ncc2c(=O)n1-c1cccc(F)c1	13.7%	-14.3%
CN1CCOC(CNCc2coc(-c3ccccc3)n2)C1 (stereo unspecified)	-1.77%	-3.88%
CC1CCc2nc(O)c(C(=O)NCc3cccc(F)c3)cc2C1 (stereo unspecified)	1.04%	-8.04%
CC(C)(C)c1ncc2c(n1)CN(C(=O)c1ccncc1)C2	2.51%	-10.4%
Cc1ccc(CN(C)C(=O)CN2CCCC2Cn2cccn2)o1 (stereo unspecified)	-1.15%	-15.7%
CCCNC(=O)Nc1cccc2c1CCN(S(C)(=O)=O)C2	6.02%	-15%
CC(=O)NC1CCCN(C(=O)c2ccc(Br)cc2O)C1 (stereo unspecified)	2.34%	19.3%
COc1cccc(C(=O)N2CCCCC2CNC(N)=O)c1 (stereo unspecified)	3.2%	26.9%
Cc1cc(C)n(C2CCCN(C(=O)COCC(F)(F)F)C2)n1 (stereo unspecified)	-4.61%	-2.74%
Cc1cnn(CC2CN(CCN3CCCC3=O)CCO2)c1 (stereo unspecified)	-4.53%	8.14%
CCc1ccccc1CN1CC[C@@H](NC(=O)c2cccnc2)[C@H](O)C1	-4.34%	-1.07%
Cc1ccc(NC2CCN(C(=O)COCC(F)(F)F)CC2)nn1	-0.48%	-13.9%
Cc1cn2c(n1)CCC(NC(=O)c1ccc(CS(C)(=O)=O)o1)C2 (stereo unspecified)	-4.46%	10.6%
O=C(NCCO)Nc1cccc(Cl)c1SC(F)F	0.334%	-19.7%
Cc1ccc(C(=O)NCCCNS(C)(=O)=O)c(=O)[nH]1	-3.45%	-17.7%
Clc1ccc2cccnc2c1CN1CCCC(Cn2cncn2)C1 (stereo unspecified)	-1.86%	-6.27%
CNC(=O)C1CCN(C(=O)CCn2cccn2)CC1	6.32%	26%
O=C(O)c1cc2c(nc1O)CC(c1cccc(Cl)c1)CC2=O (stereo unspecified)	0.494%	-22.1%
Cc1cc(C)n(CC2CCCN2C(=O)CCCc2ccccn2)n1 (stereo unspecified)	-1.59%	31.8%
COc1ccnc(N2CCN(C(=O)c3cnn(C)c3C3CC3)CC2)n1	-3.2%	11.7%
COCCNC(=O)CN1CCN(c2nc(C)cs2)C(C)C1 (stereo unspecified)	-0.728%	-15.9%
c1nc(CCC2CCCN2)cc(N2CCCOCC2)n1 (stereo unspecified)	-5.88%	-10.1%

Structure (SMILES)	Percent Effect [1]	Percent Effect [2]
COCCNC(=O)[C@@H]1CC[C@@H]2[C@@H](CCN2Cc2cnn(C)c2)O1	2.71%	-20.8%
Cc1nn(C)c(N2CCOCC2)c1CNC(C)c1ccco1 (stereo unspecified)	-3.01%	5.98%
Cc1cnc(C(=O)N(CCN(C)C)Cc2ccc(Cl)cc2)cn1	-1.59%	5.25%
CC(=O)Nc1cccc(C(=O)Nc2cnc3n2CCCC3)c1	2.26%	-9.23%
CCOCC1CN(Cc2cnn(C)c2)Cc2ncn(CC3CC3)c21 (stereo unspecified)	2.64%	3.02%
Cc1cc(C)c2nc(CN3CC[C@@H](O)C3)cc(O)c2c1	3.16%	7.54%
Cc1ncsc1CCC(=O)N1CCCC[C@H](N(C)C)C1	-3.74%	3.62%
O=C(NC1CCCC1)NC1CCC(C(=O)N2CCSCC2)CC1 (stereo unspecified)	1.78%	-37.4%
CCC1CCCN(C(=O)Cc2csc(-c3ncccn3)n2)C1 (stereo unspecified)	0.456%	-14.8%
CN(C)c1cncc(C2CCN(CCO)CC2)n1	-2.69%	-4.99%
Cn1cccc1C(=O)N1CCC2(CC1)CN(c1cncnc1)C(=O)CO2	-4.72%	-1.71%
O=C(NCCc1ccccc1)C1CCC(Cn2cnnn2)CC1 (stereo unspecified)	-4.3%	-20.1%
CC(C)c1nc2n(n1)CC(NCc1ncc(-c3ccccc3)o1)CC2 (stereo unspecified)	-5.88%	-9.35%
CN(C)CCN1CCO[C@H]2CN(Cc3cnn(C)c3)C[C@H]21	-1.31%	-7.4%
Cc1ccc2c(ccn2CCC(=O)N2CCC(C(N)=O)CC2)c1	0.842%	-2.06%
COc1ccccc1OCCN1CCCC(c2cc(C(N)=O)[nH]n2)C1 (stereo unspecified)	0.0735%	5.34%
Cc1nc(CCCNC(=O)C2CC(=O)N(C3CC3)C2)sc1C (stereo unspecified)	3.67%	-28.3%
Cc1cccc(CN2CCC3(CCCN(C(=O)c4ccsc4)C3)C2=O)n1 (stereo unspecified)	-2.4%	-10.9%
CSCCCN1CCn2nc(CNC(C)=O)cc2C1	3.05%	-62.7%
CCc1nc(CN(C)C2CCN(Cc3ccc(C#N)cc3F)C2)no1 (stereo unspecified)	-1.38%	20.3%
Cc1ccc(C)c(NC(=O)Nc2c[nH]c(=O)[nH]c2=O)c1	-1.44%	2.86%
CCc1cc(=O)[nH]c2nnc(SCC(=O)OC)n12	-8.74%	-6.54%
Cc1nc(-c2ccsc2)ccc1C(=O)O	-0.501%	-2.78%
